Measured values from PubChem BioAssay AID1851 (National Center for Advancing Translational Sciences (NCATS), 2009).
Hit rate of the full screen: of about 16,000 compounds, about 5,800 (36%) were called active. Not shown: some 23% with an inconclusive outcome. The list shows a part of the results. Unmarked numbers belong to inactive results. Calls come from the whole dose curve; as a rule, active = well fitted curve in the direction sought with a large enough effect; inconclusive = small, poorly fitted or top-dose-only effect, or effect the other way; inactive = no such curve, though single readings can be large or run the other way.

Each compound was assayed against Cytochrome P450 2C19 (Homo sapiens) (UniProt P33261) (assay: Cytochrome panel assay with activity outcomes). Settings: recombinant CYP, pro-luciferin dealkylation, luminescence, p450-cyp2c19; series mostly up to 57.1 µM.
% is set by controls: 0 for no effect and ±100 for the full control effect.

Sequence of Cytochrome P450 2C19 (Homo sapiens) (P33261 whole entry, looked up): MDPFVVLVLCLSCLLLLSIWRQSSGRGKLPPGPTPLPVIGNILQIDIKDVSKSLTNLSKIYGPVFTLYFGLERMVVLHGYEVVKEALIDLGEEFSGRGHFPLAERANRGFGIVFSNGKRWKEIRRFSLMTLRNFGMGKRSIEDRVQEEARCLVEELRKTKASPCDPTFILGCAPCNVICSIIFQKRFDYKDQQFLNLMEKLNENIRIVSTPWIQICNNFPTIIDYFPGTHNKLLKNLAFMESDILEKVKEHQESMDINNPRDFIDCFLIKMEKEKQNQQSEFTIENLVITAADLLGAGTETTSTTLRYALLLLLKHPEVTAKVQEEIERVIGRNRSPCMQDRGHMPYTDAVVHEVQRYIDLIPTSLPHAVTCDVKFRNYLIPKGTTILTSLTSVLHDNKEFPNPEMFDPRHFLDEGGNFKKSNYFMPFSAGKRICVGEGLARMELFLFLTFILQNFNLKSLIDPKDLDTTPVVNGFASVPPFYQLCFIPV

| Compound | activity, negative = inhibition | AC50 |
| --- | --- | --- |
| c1ccc2cc(-c3csnn3)ccc2c1 |  | 3.98 µM (active) |
| COc1ccccc1CCn1c(=O)c(-c2cccc(F)c2)nc2cncnc21 |  | 1 µM (active) |
| CCOC(=O)c1nc(N)sc1C(=O)OCC |  | inactive |
| Cc1ccc(C(=O)C(OC(=O)CN2C(=O)c3ccccc3C2=O)c2ccccc2)cc1 (stereo unspecified) |  | 3.55 µM (active) |
| CCCCOC(=O)CSCC(=O)Nc1cc(C)on1 |  | 8.91 µM (active) |
| O=c1cc(CO)oc(CN2CCCC2)c1O |  | inactive |
| COc1ccccc1CN1CC2(CCN(S(C)(=O)=O)CC2)C1 |  | inactive |
| O=C(O)c1cc2cc(OCc3ccccc3)ccc2[nH]1 |  | inactive |
| CN1CCN(c2ncc3ncc(=O)n(-c4ccccc4)c3n2)CC1 |  | inactive |
| Cc1ccccc1-c1cncnc1NCc1ccccc1 |  | 2 µM (active) |
| COc1ccc(/C=N/n2c(C)nnc2C)c(OC)c1 |  | inactive |
| CO[C@@H]1/C=C\O[C@]2(C)Oc3c(C)c(O)c4c(O)c(cc(O)c4c3C2=O)NC(=O)/C(C)=C\C=C/[C@H](C)[C@@H](O)[C@H](C)[C@H](O)[C@H](C)[C@H](OC(C)=O)[C@@H]1C | -13.1% [at 11.4 µM] |  |
| CCOc1cc(/C=C2\CCC/C(=C\c3cc(Cl)c(O)c(OCC)c3)C2=O)cc(Cl)c1O |  | 15.8 µM (active) |
| COc1ccc(C(=O)N2CCC3(CC2)CN(Cc2ccc(C#N)cc2)C3)cc1 |  | inactive |
| Cc1cccc(NC(=S)NNC(=O)CC(C)O)c1C (stereo unspecified) |  | inactive |
| COCCNC(=O)c1ccc2c(c1)nc(C)n2-c1cc(OC)c(OC)c(OC)c1 |  | inactive |
| COCCNc1nc(-c2ccccc2CN(C)C)nc2ccccc12 |  | inactive |
| COc1ccccc1CNc1ccnc(-c2cccc(C#N)c2)n1 |  | 3.98 µM (active) |
| O=C1CCCC=C1[C@@H](O)C1CCCCC1 | 19.2% [at 11.4 µM] |  |
| COc1cccc(Nc2ncc3nc(-c4cccs4)c(=O)n(-c4ccccc4)c3n2)c1 |  | inactive |
| CNC(=S)Nc1ccc(Nc2ccccc2)cc1 |  | 5.62 µM (active) |

| Compound | activity, negative = inhibition | AC50 |
| --- | --- | --- |
| CN1CC[C@@]2(CCCN(C(=O)c3cccc(F)c3)C2)C1 |  | inactive |
| NCc1ccccc1CC(=O)N[C@@H]1C(=O)N2C(C(=O)O)=C(CSc3nnnn3CC(=O)O)CS[C@@H]12 |  | inactive |
| C=CCSc1nc2ccccc2c(=O)n1Cc1ccco1 |  | 1 µM (active) |
| COc1ccc(S(=O)(=O)N2CCCN(CCC(=O)Nc3cccc(C(F)(F)F)c3)CC2)cc1 |  | 2.51 µM (active) |
| CCOC(=O)NNc1nncc2ccccc12 |  | inactive |
| COc1ccc2nc(C)cc(SCC(=O)Nc3c(C)cc(C)cc3C)c2c1 |  | 2.51 µM (active) |
| Cc1ccc(-n2c(O)cnc2Nc2nc(C)cc(C)n2)cc1 |  | inactive |
| O=C(c1cnccn1)N1CCC2(CC1)CN(Cc1nccs1)C2 |  | inactive |
| COC(=O)C1=C(C)OC(N)=C(C#N)C1C1CCCCC1 (stereo unspecified) |  | 0.562 µM (active) |
| NC(N)=NC(=O)c1nc(Cl)c(N2CCCCCC2)nc1N |  | 5.01 µM (active) |
| Nc1ccc(S(=O)(=O)NC(=O)c2ccccc2)cc1 |  | inactive |
| CC(=O)N1c2ccc(S(=O)(=O)CCC(=O)O)cc2CC1C (stereo unspecified) |  | inactive |
| C[C@@H](C(=O)Nc1ccc2ccccc2c1)[C@@H]1C[C@@]1(C)[C@@H](NC(=O)OCc1ccccc1)c1ccccc1 |  | 3.16 µM (active) |
| COc1ccc(-c2nc3cnc(OC)nc3n(-c3ccc(OC)cc3)c2=O)cc1 |  | inactive |
| COCCn1c(=O)c(-c2cn(C)c3ccccc23)nc2cnc(OCc3ccccc3)nc21 |  | inactive |
| Cc1c(CCO)c(=O)n(-c2ccccc2)n1S(=O)(=O)c1c(Cl)cc(Cl)cc1Cl |  | 2.82 µM (active) |
| COc1ccc(NC(=O)CN2CCN(CC(=O)Nc3ccccc3Cl)CC2)cc1 |  | 1.41 µM (active) |
| O=c1[nH]c(SCc2ccccc2[N+](=O)[O-])nc2nc[nH]c12 | 23.8% [at 11.4 µM] |  |
| O=C1CCCC2=C1C(c1ccc(OS(=O)(=O)c3ccc(Cl)cc3)cc1)C1=C(CCCC1=O)O2 |  | 3.98 µM (active) |
| C=CC[C@@H]1C=C[C@H](O/N=C\[C@@H](C)[C@H](OCc2ccccc2)C(C)C)[C@H](CO)O1 | -27.4% [at 11.4 µM] |  |
| O=C(O)c1ccccc1C(=O)NNc1ccc(F)cc1 |  | inactive |

| Compound | activity, negative = inhibition | AC50 |
| --- | --- | --- |
| CC(=O)OC1CCC(OC(C)=O)c2c1n([O-])c(C)c(C)[n+]2=O (stereo unspecified) |  | inactive |
| CN(CCC#N)C(=O)c1ccc(CNS(=O)(=O)c2ccc(F)cc2)cc1 |  | 17.8 µM (active) |
| NC(=O)c1cc[n+](CC2=C(C(=O)[O-])N3C(=O)[C@@H](NC(=O)Cc4cccs4)[C@@H]3SC2)cc1 |  | inactive |
| O=C(O)C1CCN(c2ncnc3ccc(-c4ccccc4C(F)(F)F)cc23)CC1 |  | inactive |
| C[C@@](N)(Cc1ccc(O)cc1)C(=O)O |  | inactive |
| COc1ccccc1-c1cncnc1Nc1ccc(F)cc1 |  | 5.01 µM (active) |
| O=c1c(-c2ccc(F)cc2)nc2cncnc2n1C1CC1 |  | inactive |
| CCCCCCc1nc2ccccc2c(=O)n1NC(=O)c1c(O)c2c(n(CC(C)C)c1=O)CCCC2 |  | 5.62 µM (active) |
| NC(=O)NC(=O)Nc1ccccc1Cl |  | inactive |
| C#CCOCCCC(=O)O | 22.8% [at 11.4 µM] |  |
| CCOC(=O)c1[nH]c(C(=O)O)c(CCC(=O)OC)c1C |  | inactive |
| NS(=O)(=O)c1ccc(N=Nc2c(O)c(C(=O)O)cc3ccccc23)cc1 | 9.68% [at 11.4 µM] |  |
| CN(C)c1ncc2nc(CCc3ccccc3)c(=O)n(C3CC3)c2n1 |  | 15.8 µM (active) |
| COc1ccc(Nc2ncc3c(n2)CC(c2ccc(C)cc2)CC3=O)cc1 (stereo unspecified) |  | 8.91 µM (active) |
| Cc1nc(SCC(=O)Nc2ccc3c(c2)OCCO3)c2oc3ccccc3c2n1 |  | 0.562 µM (active) |
| CN(C)c1ccc(-c2noc(C3CCN(S(=O)(=O)c4cccc(C(=O)O)c4)CC3)n2)cc1 |  | inactive |
| O=C(O)[C@@H]1[C@@H](C(=O)Nc2ncccn2)[C@@H]2C=C[C@@H]1O2 | 0.77% [at 11.4 µM] |  |
| O=C(NC(=S)Nc1ccc(C(=O)N2CCOCC2)cc1)c1ccc([N+](=O)[O-])cc1 |  | inactive |
| CCN(c1ccccc1)S(=O)(=O)c1ccc(NC(=S)NC(=O)c2ccc(Br)o2)cc1 |  | 8.91 µM (active) |
